The whole screen tested about 420,000 compounds, of which about 64,000 (15%) were called active. Not shown: some 27% with an inconclusive outcome. Not all results are given here. Values without a mark were called inactive. Calls follow the shape of the dose curve; as a rule, active = well fitted inhibition curve with a large enough effect; inconclusive = small, poorly fitted or top-dose-only effect; inactive = flat fitted curve, though single readings scatter.
experiment: qHTS for Inhibitors of human tyrosyl-DNA phosphodiesterase 1 (TDP1): qHTS in cells in absence of CPT; details: DT40 Tdp1-/- hTDP1 cells, no CPT, ATP luminescence, 48 h; activity change, negative = growth inhibition: at 46.2 µM (top of the series); also: nearly all actives have a fitted effect of over 55% in size
How it was run: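 No-CPT arm: Tdp1-/-;hTDP1 DT40 cells (400/well) plus compounds, incubated ≥48 hr at 37 °C. Readout CellTiter-Glo luminescence.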
% is scaled to controls: 0 for no effect and ±100 for the full control effect; potency is read from the fitted curve at half-maximal effect.

Q: For `CCOCCCn1c(SCC(=O)Nc2ccc(CC)cc2)nc2ccccc2c1=O`, which Potency is on record?
A: Its Potency is 13 µM (active).

Q: With `Cc1ccc2nc(CNC(=O)c3ccccc3)[nH]c2c1` as the molecule, how does the “activity change, negative = growth inhibition” value read?
A: Its value is -0.575%.

Q: For `CC(=O)NNc1cc(=O)c2c(=O)n(C)c(=O)n(C)c2[nH]1`, which “activity change, negative = growth inhibition” value is on record?
A: The value was -2.48%.

Q: Which “activity change, negative = growth inhibition” value does the source give for `Cc1[nH]nc(SCC(=O)NCC(C)C)c1[N+](=O)[O-]` here?
A: The value was -4.36%.

Q: With `N/C(=N\c1nc2ccccc2o1)NC(=O)C(Cc1ccccc1)N1C(=O)c2ccccc2C1=O` (stereo unspecified) as the molecule, how does the “activity change, negative = growth inhibition” value read?
A: The value was -28.8%.

Q: With `COc1cc(C2C(C#N)=C(N)Oc3n[nH]c(-c4ccccn4)c32)cc(OC)c1OC` (stereo unspecified) as the molecule, how does the “activity change, negative = growth inhibition” value read?
A: The value was -15.1%.

Q: Which “activity change, negative = growth inhibition” value does the source give for `O=C(O)C(=Cc1ccc([N+](=O)[O-])cc1)CCc1ccccc1` here?
A: Its value is -10.6%.

Q: For `CCN(CC)c1ccc(NC(=O)CN2CCN(c3ccccn3)CC2)cc1`, which “activity change, negative = growth inhibition” value is on record?
A: Its value is 4.15%.

Q: With `O=C(Nc1ccc(C(=O)O)cc1)/C(=C\c1ccccc1)NC(=O)c1ccc(Br)cc1` as the molecule, how does the “activity change, negative = growth inhibition” value read?
A: Its value is 2.35%.

Q: With `C[C@H](NC(=O)c1ccccc1Cl)C(=O)OCC(=O)N1CCN(c2ccccc2)CC1` as the molecule, how does the “activity change, negative = growth inhibition” value read?
A: The value was 0.465%.

Q: Which Potency does the source give for `Cc1ccc(N2C(=O)CC(Sc3ncn[nH]3)C2=O)cc1` (stereo unspecified) here?
A: The Potency was 4.61 µM (active).

Q: For `CN1CCN(c2ccncc2S(=O)(=O)N2CCCC2)CC1`, which “activity change, negative = growth inhibition” value is on record?
A: The value was 16.7%.

Q: For `COc1ccc(/C=C(\C#N)C(=O)OCC(=O)N(C)C2CCS(=O)(=O)C2)cc1` (stereo unspecified), which “activity change, negative = growth inhibition” value is on record?
A: Its value is 6.36%.

Q: With `Cc1csc(Nc2ccc(Cl)cc2)[n+]1-c1ccc(Cl)cc1` as the molecule, how does the Potency read?
A: Its Potency is 25.9 µM (active).

Q: With `Cc1nc2c(-c3ccc(F)cc3)c(C)nn2c(C)c1CCC(=O)N1CCN(c2ccccn2)CC1` as the molecule, how does the “activity change, negative = growth inhibition” value read?
A: The value was -25.4%.

Q: With `Cc1nn(CC(=O)Nc2ccc(F)cc2)c(=O)c2ccccc12` as the molecule, how does the “activity change, negative = growth inhibition” value read?
A: Its value is 1%.

Q: With `CCOC(=O)c1c(NC(=O)CNC2CCCc3ccccc32)sc(C(N)=O)c1C` (stereo unspecified) as the molecule, how does the Potency read?
A: The Potency was 16.4 µM (active).

Q: With `Cc1nn(Cc2ccc(Cl)cc2)c(Cl)c1/C=N/NC(=O)c1cccnc1` as the molecule, how does the “activity change, negative = growth inhibition” value read?
A: Its value is -21.6%.

Q: Which “activity change, negative = growth inhibition” value does the source give for `COc1cccc2cc(S(=O)(=O)c3ccc(C)cc3)/c(=N/NS(=O)(=O)c3ccc(C)cc3)oc12` here?
A: Its value is -3.29%.

Q: For `Cc1cc(C)c(-c2csc(NC(=O)CCCc3nc4ccccc4c(=O)[nH]3)n2)c(C)c1`, which Potency is on record?
A: Its Potency is 8.2 µM (active).

Q: With `O=C(Nc1ccc(C(=O)NCc2ccccc2Cl)cc1)C1=CSCCO1` as the molecule, how does the “activity change, negative = growth inhibition” value read?
A: Its value is -20.2%.

Q: With `Brc1ccccc1/C=N/Nc1nc2ccccc2o1` as the molecule, how does the “activity change, negative = growth inhibition” value read?
A: Its value is -21.9%.

Q: Which “activity change, negative = growth inhibition” value does the source give for `COc1ccc([N+](=O)[O-])cc1NCC(=O)c1ccc(C)cc1` here?
A: Its value is -24.8%.

Q: For `O=C(CN(c1cccc(Cl)c1)S(=O)(=O)c1ccccc1)NN=C1CCCC1`, which “activity change, negative = growth inhibition” value is on record?
A: Its value is 9.75%.

Q: Which Potency does the source give for `CCCCCn1c(CCCNC(=O)c2ccccc2OC)nc2ccccc21` here?
A: The Potency was 18.4 µM (active).

Q: Which Potency does the source give for `COc1cccc(-c2nc(CS(=O)(=O)CC(=O)N3CCN(c4cc(C)ccc4C)CC3)c(C)o2)c1` here?
A: The Potency was 3.66 µM (active).

Q: With `CCCC12CN3CC(CCC)(CN(C1)C3c1c[nH]c3ccc(OC)cc13)C2=O` (stereo unspecified) as the molecule, how does the Potency read?
A: Its Potency is 10.3 µM (active).

Q: With `Cc1ccc(SCCC(=O)OCC(=O)Nc2ncc(Cl)cc2Cl)cc1` as the molecule, how does the “activity change, negative = growth inhibition” value read?
A: The value was -16.3%.

Q: With `CC(/C=C/C1(O)C(C)CC(=O)CC1(C)C)OC1OC(CO)C(O)C(O)C1O` (stereo unspecified) as the molecule, how does the “activity change, negative = growth inhibition” value read?
A: The value was -23.3%.

Q: For `Cc1cccc(C(=O)N2CCN(S(=O)(=O)N3CCCCC3)CC2)c1`, which “activity change, negative = growth inhibition” value is on record?
A: The value was -33%.

Q: With `O=C(NN1C(=O)C2C3C=CC(C3)C2C1=O)c1ccco1` (stereo unspecified) as the molecule, how does the “activity change, negative = growth inhibition” value read?
A: The value was -3.19%.

Q: Which “activity change, negative = growth inhibition” value does the source give for `COc1ccc(N2CCN(C(C)=C3C(=O)c4ccccc4C3=O)CC2)cc1` here?
A: The value was 1.97%.

Q: With `CN(C(=O)c1ccc(NC(=O)Cc2cccc(NC(=O)C3CCN(C(=O)c4ccccc4)CC3)c2)cc1)C1CC1` as the molecule, how does the “activity change, negative = growth inhibition” value read?
A: The value was 1.83%.

Q: With `Cc1ncn(C23CC4CC(CC(O)(C4)C2)C3)n1` as the molecule, how does the “activity change, negative = growth inhibition” value read?
A: The value was 11.2%.

Q: With `CCc1ccc(Oc2coc3cc(OC(=O)c4cc5ccccc5oc4=O)ccc3c2=O)cc1` as the molecule, how does the “activity change, negative = growth inhibition” value read?
A: The value was -9.4%.

Q: For `CCOc1ncccc1C(=O)N(CC)CC(=O)Nc1ccc(NC(C)=O)cc1`, which “activity change, negative = growth inhibition” value is on record?
A: Its value is -13.9%.

Q: Which “activity change, negative = growth inhibition” value does the source give for `O=C(c1ccncc1)N1CCN(S(=O)(=O)c2cc(C(F)(F)F)cc(C(F)(F)F)c2)CC1` here?
A: The value was -29.7%.

Q: With `CC(CC(=O)N1CCN(c2ccccc2)CC1)c1ccccc1` (stereo unspecified) as the molecule, how does the “activity change, negative = growth inhibition” value read?
A: The value was -24%.

Q: Which “activity change, negative = growth inhibition” value does the source give for `Cc1ccc(S(=O)(=O)N[C@H](CO)C(C)C)cc1` here?
A: Its value is -8.67%.

Q: For `O=S(=O)(Cc1nnnn1-c1ccccc1)c1ccccc1`, which “activity change, negative = growth inhibition” value is on record?
A: Its value is 30.9%.

Q: With `NC(=O)CCCC1=NS(=O)(=O)c2ccccc2N1` as the molecule, how does the “activity change, negative = growth inhibition” value read?
A: The value was 2.92%.

Q: With `CC(=O)c1ccccc1NC(=O)CC1(CC(=O)O)CCCCC1` as the molecule, how does the “activity change, negative = growth inhibition” value read?
A: Its value is 1.97%.

Q: Which “activity change, negative = growth inhibition” value does the source give for `CN(c1ccc(C(=O)NCc2ccccn2)cc1)S(C)(=O)=O` here?
A: The value was 1.99%.

Q: For `COc1ccc(S(=O)(=O)NCC2CCCN(C(=O)c3occc3C)C2)cc1` (stereo unspecified), which “activity change, negative = growth inhibition” value is on record?
A: The value was 4.89%.

Q: Which “activity change, negative = growth inhibition” value does the source give for `NNc1nnc(NN)c2ccccc12` here?
A: Its value is -1.45%.

Q: For `CCc1cc(-c2nnn(CCC3COCCO3)c2CC)ccc1-c1cn(Cc2ccc3ccccc3c2)nn1` (stereo unspecified), which Potency is on record?
A: Its Potency is 5.8 µM (active).

Q: Which “activity change, negative = growth inhibition” value does the source give for `COc1cccc(OC)c1C(=O)NC(=S)NCc1ccco1` here?
A: The value was -16.1%.

Q: With `NC1=C([N+](=O)[O-])C(c2ccccc2)C2=C(CCCC2=O)O1` (stereo unspecified) as the molecule, how does the “activity change, negative = growth inhibition” value read?
A: Its value is 2.25%.

Q: With `CC(=O)Oc1ccc2c(=O)oc(-c3ccc([N+](=O)[O-])cc3)nc2c1` as the molecule, how does the “activity change, negative = growth inhibition” value read?
A: Its value is -3.77%.

Q: For `O=C(CN(c1cc(C(F)(F)F)ccc1Cl)S(=O)(=O)c1ccccc1)NCc1cccnc1`, which Potency is on record?
A: Its Potency is 18.4 µM (active).

Q: With `COc1ccc(Nc2cc(=O)oc3ccccc23)cc1` as the molecule, how does the Potency read?
A: Its Potency is 4.11 µM (active).

Reference: PubChem BioAssay AID686978 (National Center for Advancing Translational Sciences (NCATS), 2013)
